Source: PubChem BioAssay (NCI)
About 83,000 compounds went through this panel and 20% of them were active in at least one assay; those are over-represented in the sample as a whole.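 Growth was measured after 48 h exposure to one concentration of compound in 96-well plates. Values under 10 count as active.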 A number with no mark means an inactive call. Activity calls are given as the source filed them.

What was measured:
Assay in all cases: NCI-60 one-dose screen, 48 h (100 = growth as untreated, 0 = no growth, -100 = all killed)
Conditions in all cases: 10 µM unless noted
SK-MEL-2 melanoma = test system: SK-MEL-2 melanoma
EKVX NSCLC = test system: EKVX NSCLC
SN12C renal = test system: SN12C renal
UO-31 renal = test system: UO-31 renal
TK-10 renal = test system: TK-10 renal
ACHN renal = test system: ACHN renal
CAKI-1 renal = test system: CAKI-1 renal
A498 renal = test system: A498 renal
CCRF-CEM leukemia = test system: CCRF-CEM leukemia
MOLT-4 leukemia = test system: MOLT-4 leukemia
SR leukemia = test system: SR leukemia
RPMI-8226 leukemia = test system: RPMI-8226 leukemia
OVCAR-8 ovarian = test system: OVCAR-8 ovarian
OVCAR-5 ovarian = test system: OVCAR-5 ovarian
OVCAR-4 ovarian = test system: OVCAR-4 ovarian
SK-OV-3 ovarian = test system: SK-OV-3 ovarian
IGROV1 ovarian = test system: IGROV1 ovarian
OVCAR-3 ovarian = test system: OVCAR-3 ovarian
HS 578T breast = test system: HS 578T breast
NCI/ADR-RES ovarian = test system: NCI/ADR-RES ovarian

Row | Compound | growth (SK-MEL-2 melanoma) | growth (EKVX NSCLC) | growth (SN12C renal) | growth (UO-31 renal) | growth (TK-10 renal) | growth (ACHN renal) | growth (CAKI-1 renal) | growth (A498 renal) | growth (CCRF-CEM leukemia) | growth (MOLT-4 leukemia) | growth (SR leukemia) | growth (RPMI-8226 leukemia) | growth (OVCAR-8 ovarian) | growth (OVCAR-5 ovarian) | growth (OVCAR-4 ovarian) | growth (SK-OV-3 ovarian) | growth (IGROV1 ovarian) | growth (OVCAR-3 ovarian) | growth (HS 578T breast) | growth (NCI/ADR-RES ovarian)
1 | Cc1ccc(-c2nc(N3CCNCC3)c3oc(-c4ccc(C)cc4)nc3n2)cc1 | 99.2% | 120% | 50.9% | 64.6% | -30.4% (active) | 50.7% | 101% | 94.8% | -72.2% (active) | -72.6% (active) | -49.2% (active) | -49.1% (active) | -69% (active) | 78.4% | 11.9% | 86.2% | -77.1% (active) | -94.6% (active) | 99.2% | -28.9% (active)
2 | CN(C)c1ccc(/C=C(\C#N)c2cc3ccccc3[nH]2)cc1 | 27.3% | 42.2% | 29% | 37.8% | 49.2% | 46.2% | 31.5% | 14.4% | 9.57% (active) | 38.4% | 20% | 6.48% (active) | 26% | 44.9% | 55.7% | 26.5% | 50% | 8.37% (active) | 1.2% (active) | 10.8%
3 | N#C/C(=C\C=C\c1ccc(-c2cc(Cl)ccc2Cl)o1)c1nc2ccccc2s1 | 104% | 80.2% | 92% | 68.2% | 118% | 90.5% | 75.1% | 126% | 91.8% | 99.1% | 92.7% | 96.5% | 96.4% | 102% | 98.9% | 76.8% | 70.6% | 105% | 100% | 100%
4 | CC1(C)CC[C@]2(C(=O)N[C@H](CO)Cc3ccccc3)CC[C@]3(C)C(=CC[C@@H]4[C@@]5(C)CCCNC(C)(C)[C@@H]5CC[C@]43C)[C@@H]2C1 | 107% | 90.9% | 78.6% | 66.5% | 95.5% | 101% | 77.3% | 85.1% | 41.8% | 35.1% | -5.95% (active) | 36% | 97% | 101% | 87.7% | 100% | 65.1% | 97.3% | 85.6% | 85.6%
5 | COc1cc2c(cc1OCCCCN1CCN(C(=S)SCCC(C#N)(c3ccccc3)c3ccccc3)CC1)N=C[C@@H]1CCCN1C2=O | -95.1% (active) | -94.8% (active) | -57.4% (active) | 10.8% | -79.6% (active) | -68.8% (active) | -64.7% (active) | -95% (active) | -20.2% (active) | -13.2% (active) | -44.1% (active) | -18% (active) | 15.9% | -17.1% (active) | -11.8% (active) | -7.37% (active) | -76.6% (active) | -85.9% (active) | -11.7% (active) | 13.9%
6 | COC(=O)/C=C1/SC(=Nc2ccc([N+](=O)[O-])cc2)N(CCc2c[nH]c3ccc(O)cc23)C1=O | 39.7% | 64.7% | 45.8% | 53.5% | 85.2% | 53.4% | 71.4% | 80.5% | 10.9% | 10.9% | -22.5% (active) | 8.49% (active) | 38.4% | 86.4% | 45.1% | 61.3% | 42.6% | 50.9% | 47.5% | 43.9%
7 | C=C1CC[C@@H]2[C@](C)(COC(C)=O)[C@H](OC(C)=O)CC[C@@]2(C)[C@@H]1CC(Nc1ccc(S(=O)(=O)NC(C)=O)cc1)C1=CCOC1=O (stereo not given in full) | -7.41% (active) | 57.5% | 1.94% (active) | -58.5% (active) | 2.78% (active) | -63.2% (active) | 30.3% | 73.4% | -27.9% (active) | 0.118% (active) | 2.08% (active) | -16.2% (active) | -18.2% (active) | -40.1% (active) | 26.1% | 67.3% | -10% (active) | -87.7% (active) | 32.5% | 11.9%
8 | O=C1c2ccccc2C(=O)C1c1ccc(Br)cc1 | 106% | 95.6% | 95.3% | 82.6% | 125% | 97.1% | 82.8% | 85.5% | 75.6% | 101% | 97.3% | 82.9% | 102% | 107% | 98.8% | 111% | 104% | 116% | 99.3% | 91.9%
9 | CN1C(=O)/C(=C2\SC(=Nc3ccccc3)N(Nc3ccccc3)C2=O)c2ccccc21 | 108% | 101% | 97.8% | 61.4% | 148% | 95.3% | 74.2% | 103% | 103% | 101% | 117% | 106% | 102% | 104% | 111% | 98% | 79.5% | 110% | 107% | 102%
10 | C=C1C(=O)O[C@H]2[C@H]1CC/C(COC(=O)c1ccc(C(=O)O)s1)=C\CC[C@@]1(C)O[C@@H]21 | 49.5% | 34.2% | -8.57% (active) | 29% | 13.1% | 17.4% | 8.39% (active) | 104% | -28.7% (active) | -7% (active) | -12.8% (active) | -25.9% (active) | 17.9% | 48.6% | 35.2% | 96.6% | -26.8% (active) | 0.215% (active) | 37.6% | 42%
11 | CCCCCCCCCCCCCOC(=O)c1c(C)[nH]c(/C=C2\N=C(c3ccc[nH]3)C=C2OC)c1C | -42.1% (active) | 52.3% | 40.7% | -54.4% (active) | 34.4% | 8.11% (active) | -7.49% (active) | 10.3% | 17.8% | 22.8% | -10.8% (active) | 11.2% | 18.3% | 44% | 55.8% | 47.4% | 22% | 11.3% | 18% | 22.5%
12 | CC(C)(C)n1cc(-c2ccnc(NCCCNS(=O)(=O)c3cccc4ccccc34)c2)c(-c2cccc(F)c2)n1 | 107% | 68.6% | 73.3% | 65.9% | 97% | 91.5% | 94.3% | 29.2% | 56.9% | 57.9% | 27.8% | 65.4% | 81.4% | 91.9% | 78.1% | 91.9% | 78.9% | 90.1% | 91.4% | 78.2%
13 | COc1cc(OC)cc(-c2ccc(-c3ccc(C(=N)N)o3)o2)c1 | 88.1% | 85.2% | 53% | 67.3% | 83.7% | 72.6% | 81.3% | 68.5% | 48.3% | 31.4% | -17.3% (active) | 20.6% | 64.3% | 83.5% | 85.5% | 88.2% | 58.1% | 25.7% | 78% | 68.9%
14 | CC/C=C\CCC/C=C1/C(=O)C=C[C@@H]1C/C=C\CCCC(=O)OC | 87.3% | 99.3% | 11.6% | 69.8% | 100% | 42.9% | 54.1% | 95.9% | 3.2% (active) | 3.52% (active) | 2.36% (active) | 1.41% (active) | 14.2% | 73.5% | 76.6% | 119% | 84.2% | 26.7% | 37.2% | 25.9%
